# System: PPARg homodimer (NR concentration 180 nM)
# Assay: PBM binding z-score (relative to random genomic background probes); higher = stronger binding; sequences stand for … in GC…GCGATTGACAGCGTAGAATGAAGG
# In short: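 For binding z-scores, the reference was random background probes on custom Agilent 4×180K protein-binding microarrays. These arrays were incubated 1 h with ligand-free nuclear receptor dimers in PBS pH 7.4, 2% milk, 0.02% Triton X-100, 1 mM DTT, 0.2 mg/mL BSA and 0.4 mg/ml salmon testes DNA. Fluorescence was scanned after antibody detection of each partner (one per run) and regression-normalized.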
row,Sequence,PBM binding z-score
1,CCTACTGGGCCATTCAGAGGTCATTTATCATATG,2.27
2,CCGAGTAGCTTATGGGGCATTCAGGCAACGGTGA,-0.422
3,CCTACTGGGCCATTTAGAGGTCATTGATCATATG,2.07
4,CGAACGAGGGCATGAGTTGGTAGCAAATGCCGAT,-0.306
5,TATACAGGTTCAAAGGCCAGAGTACGAATGTCGA,1.53
6,CCGACTCGGGCAAGGTTACCATAACGCACAGCCA,-0.121
7,CCTACCGGGCCACGAAAGGTCATTGATTCAGTGA,2.6
8,TGAATGAGGTTAAAGATCAGAGAACGTGGCGTCG,0.79
9,TCCGCTAGGTCAACGATGGTCAGCTAATCTGCTA,0.617
10,GCGACTGGGGCAAAGCAGGTTACCAAAAGGTTGG,-0.131
11,CCTACTGGGCCATCAGGTAATTGATATCAACGTT,0.173
12,TCATATAAGTAAATGCTAGGTGAAAGTCCGATCT,1.1
13,CCGAGTAGGTTATGGGGCACTCAGGCAACGGTGA,0.446
14,TCTTGTAGATCATTAGAGGTTAAGAAAGTGCGCT,0.628
15,ATATGTAGGTTAAGGGTCATTGAGGTTGGTTCGC,3.71
16,ACTAGCAGGCCAAGGGGCACTCAAGATTAGTCCG,-0.02
17,TAGCCGAGGTCAGATCGGGCCAGTATACGCTATA,1.19
18,GCGACAGGGGCAAAGCAGGTTACCATAAGGTTGG,0.212
19,CCTTACGGGTCACTGATAGGTTATAGCATTTGGA,2.47
20,CCTACTGGGCCCCGAAAGGTCATTGATTCAGTGA,2.6
21,ACTATTAGTTGACATAGGGCAACCGATACGACGC,0.811
22,CTTGCTAGGTCATGGTCAGCTAATCTACAGTATG,1.37

# Reference: the supplement of paper PMC6555819
